According to PubChem BioAssay AID727 (The Scripps Research Institute Molecular Screening Center, 2007):
The whole screen tested about 97,000 compounds, of which about 810 (0.84%) were called active. The full list was thinned out, with actives kept by preference. A number with no mark means an inactive call. Rule as the data show it: active = inhibition above about 19%; inactive = the rest.

target: Focal adhesion kinase 1 (Homo sapiens) (UniProt Q05397); assay: human PTK2 enzyme activity blockers – biochemical, primary screen (AID 727); conditions: biochemical FAK kinase activity assay; stronger effect = higher value;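 tested at 7 µM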;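 also: 0% = DMSO and 100% = reference compound high control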
Sequence (Q05397 whole entry, looked up): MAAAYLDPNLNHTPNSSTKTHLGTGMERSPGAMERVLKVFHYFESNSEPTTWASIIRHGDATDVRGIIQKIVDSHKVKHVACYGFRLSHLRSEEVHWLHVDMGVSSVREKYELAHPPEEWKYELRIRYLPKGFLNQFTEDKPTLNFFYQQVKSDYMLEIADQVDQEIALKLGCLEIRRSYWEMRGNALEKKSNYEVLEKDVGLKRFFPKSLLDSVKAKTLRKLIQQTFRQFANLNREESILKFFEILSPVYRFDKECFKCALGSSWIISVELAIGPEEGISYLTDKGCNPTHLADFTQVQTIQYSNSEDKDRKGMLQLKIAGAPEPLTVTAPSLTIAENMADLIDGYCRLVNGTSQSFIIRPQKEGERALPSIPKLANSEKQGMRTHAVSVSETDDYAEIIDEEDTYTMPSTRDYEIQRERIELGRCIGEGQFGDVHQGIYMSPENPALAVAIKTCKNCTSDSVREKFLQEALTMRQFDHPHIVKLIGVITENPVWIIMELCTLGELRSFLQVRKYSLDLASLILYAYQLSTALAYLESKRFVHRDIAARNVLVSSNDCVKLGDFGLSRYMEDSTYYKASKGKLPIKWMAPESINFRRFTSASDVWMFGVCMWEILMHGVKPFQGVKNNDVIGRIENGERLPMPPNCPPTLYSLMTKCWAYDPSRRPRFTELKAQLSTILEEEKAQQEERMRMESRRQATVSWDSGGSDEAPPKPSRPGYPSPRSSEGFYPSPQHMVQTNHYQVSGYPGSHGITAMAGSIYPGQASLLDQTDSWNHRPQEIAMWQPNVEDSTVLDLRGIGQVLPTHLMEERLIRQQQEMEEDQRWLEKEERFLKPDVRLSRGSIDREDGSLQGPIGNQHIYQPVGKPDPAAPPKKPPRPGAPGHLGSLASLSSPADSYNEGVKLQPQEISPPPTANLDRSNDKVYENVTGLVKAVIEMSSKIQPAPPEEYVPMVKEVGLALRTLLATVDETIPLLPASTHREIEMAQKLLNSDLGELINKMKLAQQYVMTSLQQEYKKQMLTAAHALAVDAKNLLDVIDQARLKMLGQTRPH

| Compound | inhibition |
| --- | --- |
| Cc1ccc(/C=N/NC(=O)Cn2nc(C)c(Br)c2C)o1 | -0.29% |
| FC(F)(F)c1cccc(NC(=S)Nc2cccc(Cl)c2)c1 | -0.91% |
| c1ccc(CSc2nnc(-c3ccco3)n2Cc2ccccc2)cc1 | -5.27% |
| O=C(Nc1ccc(Cl)cc1)OCc1cc(-c2ccccc2)on1 | -6.39% |
| Cc1cccc(NC(=O)C(C)N2C(=O)C3C4CC(C(Br)C4Br)C3C2=O)c1 (stereo unspecified) | 3.39% |
| CCN(CC)S(=O)(=O)c1ccc(N(C)Cc2ccc(C(F)(F)F)cc2)nc1 | -0.16% |
| Cc1ccc(CN(N=Nc2nonc2N)c2nonc2N)c(C)c1 | -1.18% |
| COC(=O)/C(=C\Nc1ccccc1)NC(=O)c1ccc(Cl)cc1Cl | 0.67% |
| CCN1C(=O)/C(=C\N2CCOCC2)SC1=S | -1.1% |
| CC(=NCc1ccc2c(c1)OCO2)C1=C(O)c2ccccc2C1=O | 6.12% |
| NC(=O)c1ncc(C(F)(F)F)cc1Oc1ccc(F)cc1 | 1.7% |
| OCCN(Cc1ccccc1)Cc1ccc(Cl)cc1 | 1.29% |
| COc1ccc(-c2oc3ncn(Cc4ccco4)c(=N)c3c2-c2ccc(OC)cc2)cc1 | 3.43% |
| CNC(=O)CSc1nnnn1-c1ccc(C)cc1C | 2.36% |
| Cc1no[n+]([O-])c1COc1ccccc1/C=C1\NC(=S)NC1=O | 1.38% |
| CCCOc1ccc(NC(=O)C2CCCNC2=O)cc1 (stereo unspecified) | 40.2% (active) |
| O=C(Cn1cc(/C=N/NC(=O)c2cccc(C(F)(F)F)c2)c2ccccc21)Nc1ccc(F)cc1 | -6.09% |
| Cc1ccc(C(=O)OC2=CC(=O)CC(C)(C)C2)cc1 | 1.07% |
| CCCCNC(=O)C1CCCNC1=O (stereo unspecified) | -0.32% |
| Cc1nn(CC(=O)Nc2ccc3c(c2)nc(CN2CCCCC2)n3C)c(=O)c2ccccc12 | 3.98% |
| FC(F)(F)c1nnc2sc(-c3ccco3)nn12 | -8.22% |

| Compound | inhibition |
| --- | --- |
| OC(CN=c1sc2ccccc2n1CC(O)COc1ccccc1)COc1ccccc1 (stereo unspecified) | 0.61% |
| COc1cc(C(=O)Nc2nccs2)cc(OC)c1OC | -2.65% |
| Cc1ccc(C(=O)N/C(=C/c2ccco2)C(=O)NCCc2c[nH]c3ccccc23)cc1C | 4.25% |
| CCOC(=O)c1cnc(-c2ccccc2)nc1Oc1ccc(C)cc1 | 4.12% |
| CN(CCO)Cc1csc2ccc(Br)cc12 | -0.2% |
| CCOC(=O)c1c(NC(=O)CSc2nnc(C)c(=O)[nH]2)sc2c1CCC2 | -5.37% |
| CCC(C)NC(=O)CCCc1ccccc1 (stereo unspecified) | 2.61% |
| Cn1c(SCC(=O)N2CCCc3ccccc32)nc2ccccc2c1=O | 37.7% (active) |
| Cc1ccccc1-n1c(C)cc(/C=N/NC(=O)c2ccc(CN3CCOCC3)cc2)c1C | 5.57% |
| O=C(O)CCC(=O)NCc1ccc(C(=O)O)cc1 | -0.4% |
| S=c1[nH]nc(-c2ccco2)n1/N=C/c1ccc(Br)s1 | 15.6% |
| CN(C)/C(CN1CCCCC1)=C1\N=C(c2ccccc2)OC1=O | -3.3% |
| CCn1c(CNC(=O)c2ccccc2)nnc1SCC(=O)N1CCN(c2ccccc2)CC1 | 1.01% |
| Nc1ccccc1SCc1cc([N+](=O)[O-])cc2c1OCOC2 | 0.81% |
| Cc1cc(=O)oc(C)c1C(=O)N1CCCCC1 | -3.95% |
| Cc1[nH]n(-c2ccc([N+](=O)[O-])cc2)c(=O)c1C=NCCN1CCN(C(=O)c2ccccc2F)CC1 | 6.47% |
| Cc1ccc(-n2nc3ccc(NC(=O)/C=C/c4ccco4)cc3n2)cc1C | 19.2% (active) |
| O=C(Nc1ccc(-n2ccnc2P(=O)(O)c2ccccc2)cc1)c1ccccc1Br | 22.8% (active) |
| O=c1c2ccccc2c(-c2ccc(F)cc2)nn1-c1ccc(C(F)(F)F)cc1 | -9.67% |
| CC(=C1C(=O)c2ccccc2C1=O)N1CCN(c2ccccn2)CC1 | -0.27% |
| N#CC1=C(N)N(c2ccccc2)C2=C(C(=O)CCC2)C1c1ccccc1 (stereo unspecified) | 0.57% |

| Compound | inhibition |
| --- | --- |
| COc1ccc(CN(Cc2ccco2)S(=O)(=O)c2ccc(S(=O)(=O)N3CCCC3)cc2)cc1 | -0.01% |
| CC(C)(C)C(=O)c1cnc(Nc2ccccc2)s1 | 4.36% |
| Cc1cc(NC(=O)Nc2ccccc2)n(-c2ccccc2)n1 | -1.43% |
| COc1ccc(CC(NC(C)=O)C(=O)N2CCN(C(=O)Nc3cccc(Cl)c3)CC2)cc1OC (stereo unspecified) | -1.84% |
| CCOC(=O)CC(=O)CSc1nc(-c2ccccc2)cc(-c2ccc(Cl)cc2)c1C#N | -8.83% |
| CN(CCc1ccccn1)S(=O)(=O)c1ccc2c3c(cccc13)C(=O)N2 | -2.74% |
| COc1nc(-c2ccc(Cl)cc2)ccc1-c1noc(-c2cccs2)n1 | -0.49% |
| CC(CNc1ccc([N+](=O)[O-])cc1)NC(=O)c1ccccc1Br (stereo unspecified) | 1.61% |
| COc1ccc(C2CC(=O)Nc3sc(=N)c4c(N)c(C#N)c(N)nc4c32)cc1OC (stereo unspecified) | -1.85% |
| CC1CCN(C(=O)c2cc3nc(C4CC4)cc(C(F)(F)F)n3n2)CC1 | 0.8% |
| Clc1ccccc1-c1cc(COc2ccc3ccccc3c2)no1 | 5.83% |
| COC(=O)c1[nH]c2ccccc2c1NS(=O)(=O)c1ccc(OC)cc1OC | 0.04% |
| COC(=O)c1ccc(OCC(=O)NC(C)(C)C)cc1 | -0.09% |
| O=[N+]([O-])c1cccc(-c2nnc3c4ccccc4c4ccccc4n23)c1 | 17.7% |
| O=C(Nc1ccccc1)c1cccnc1Nc1ccccc1 | 1.76% |
| N#C/C(=C\c1ccccc1)c1n[nH]c(Cn2cncn2)n1 | -0.5% |
| Cc1ccc(C(c2nnnn2CS(=O)(=O)c2ccc(C)cc2)N2CCC(C)CC2)cc1 (stereo unspecified) | -7.49% |
| Cc1c(NC(=O)c2cc(-c3ccc(Cl)s3)nc3ccccc23)c(=O)n(-c2ccccc2)n1C | 2.95% |
| Clc1ccccc1CSc1nnc(-c2ccco2)c(-c2ccco2)n1 | 31.9% (active) |
